For some of these results: Entries with a potency or affinity are not part of this list.

Common to all, as to design: scale not given: direction of the effect not stated beside the values
Assay [1] has as its target Protein translocase subunit SecA (Escherichia coli (strain K12)) (UniProt P10408). Nature of the assay: Assay to Identify E. coli SecA ATPase Inhibitors. To be noted: 30 µM. The assay is classed as functional.
The target in assay [2] is T1, Ubiquitin-activating enzyme e1, putative (Leishmania donovani (strain BPK282A1)) (UniProt E9BSI1).
T1 sequence (whole entry): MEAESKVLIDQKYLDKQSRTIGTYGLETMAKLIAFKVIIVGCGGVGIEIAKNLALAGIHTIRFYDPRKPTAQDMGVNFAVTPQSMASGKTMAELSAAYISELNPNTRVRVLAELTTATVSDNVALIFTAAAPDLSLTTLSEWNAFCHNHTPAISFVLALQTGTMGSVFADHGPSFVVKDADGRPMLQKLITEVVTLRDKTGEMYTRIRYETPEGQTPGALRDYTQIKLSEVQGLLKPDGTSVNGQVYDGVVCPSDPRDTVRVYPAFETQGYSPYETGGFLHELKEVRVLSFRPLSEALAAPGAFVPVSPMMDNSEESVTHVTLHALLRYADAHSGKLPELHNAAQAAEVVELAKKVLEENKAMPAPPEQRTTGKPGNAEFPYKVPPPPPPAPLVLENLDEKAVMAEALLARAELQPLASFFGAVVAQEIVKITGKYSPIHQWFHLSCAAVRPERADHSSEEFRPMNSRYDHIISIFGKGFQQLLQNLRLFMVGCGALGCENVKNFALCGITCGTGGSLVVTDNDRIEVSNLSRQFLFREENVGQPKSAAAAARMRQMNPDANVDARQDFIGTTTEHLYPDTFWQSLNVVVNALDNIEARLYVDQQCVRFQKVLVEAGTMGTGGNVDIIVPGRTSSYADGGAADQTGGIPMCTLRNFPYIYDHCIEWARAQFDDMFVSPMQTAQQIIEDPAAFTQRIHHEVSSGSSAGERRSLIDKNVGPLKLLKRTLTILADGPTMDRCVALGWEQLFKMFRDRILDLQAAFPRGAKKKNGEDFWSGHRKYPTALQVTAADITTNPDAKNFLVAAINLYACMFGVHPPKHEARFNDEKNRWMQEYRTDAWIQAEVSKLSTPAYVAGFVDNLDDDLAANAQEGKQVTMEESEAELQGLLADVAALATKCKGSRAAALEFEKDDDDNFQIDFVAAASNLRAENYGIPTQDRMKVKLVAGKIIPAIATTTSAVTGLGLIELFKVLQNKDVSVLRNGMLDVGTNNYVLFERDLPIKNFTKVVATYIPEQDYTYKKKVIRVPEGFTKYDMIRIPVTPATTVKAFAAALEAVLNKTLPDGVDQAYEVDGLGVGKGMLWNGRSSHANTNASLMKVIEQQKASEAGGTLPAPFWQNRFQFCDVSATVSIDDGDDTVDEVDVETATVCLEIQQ
Nature of the assay: Leishmania donovani Ubiquitin Activating Enzyme (LdE1). To be noted: 30 µM. The format is functional.

Assay [3] addresses Sialic acid-binding Ig-like lectin 9 (Homo sapiens) (UniProt Q9Y336). The assay is described as follows: Hs-Siglec9 ALPHAscreen SOP 20170721. To be noted: 10 µM. Background: In Alpha technology, singlet oxygen from a donor bead excites a nearby acceptor bead.
For assay [4], the system named is Trypanosoma cruzi. Nature of the assay: Trypanosoma cruzi phosphomannomutase and mannose-1-phosphate guanylyltransferase assay. The assay is classed as functional. The conditions noted are these: 10 µM.
In assay [5] the target is T2, Arginase-2, mitochondrial (Homo sapiens) (UniProt P78540).
T2 sequence (whole entry): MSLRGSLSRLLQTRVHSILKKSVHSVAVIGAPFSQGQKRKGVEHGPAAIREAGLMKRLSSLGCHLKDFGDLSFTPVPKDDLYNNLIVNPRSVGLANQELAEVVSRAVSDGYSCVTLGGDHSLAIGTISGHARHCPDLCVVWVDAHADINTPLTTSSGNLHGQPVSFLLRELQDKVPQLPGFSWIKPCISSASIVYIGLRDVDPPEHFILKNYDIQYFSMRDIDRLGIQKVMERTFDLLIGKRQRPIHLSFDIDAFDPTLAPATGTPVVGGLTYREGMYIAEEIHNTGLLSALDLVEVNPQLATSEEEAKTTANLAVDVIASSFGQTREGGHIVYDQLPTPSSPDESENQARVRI
The assay is described as follows: in vitro enzyme assay to detect the production of urea directly proportional to the activity of Arginase II. Further: in the data most compounds retested in dose-response had high values. The format is functional. To be noted: 33.3 µM.

Assay [6] addresses T3, Proteasome subunit beta (Trypanosoma cruzi) (UniProt O96673).
T3 sequence (whole entry): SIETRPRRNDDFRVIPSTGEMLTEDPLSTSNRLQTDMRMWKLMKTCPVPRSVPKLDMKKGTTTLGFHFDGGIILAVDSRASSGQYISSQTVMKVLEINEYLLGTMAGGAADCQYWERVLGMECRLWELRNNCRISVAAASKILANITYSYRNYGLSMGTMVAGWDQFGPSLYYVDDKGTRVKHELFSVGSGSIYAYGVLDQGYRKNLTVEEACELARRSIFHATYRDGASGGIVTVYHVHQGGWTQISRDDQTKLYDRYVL
The assay is described as follows: Trypanosoma cruzi proteasome chymotrypsin-like activity (TcProtChymo) assay. Further: in the data most compounds retested in dose-response had high values. The format is functional. The conditions noted are these: 9.37 µM.

For assay [7], the species on record is Homo sapiens. The assay is described as follows: To identify inhibition of the IFN signalling (Jak-Stat) pathway via expression of an eGFP reporter gene under the control of an IFN-stimulated response element (ISRE) containing MxA promoter. The format is functional. The conditions noted are these: 30 µM. On the technique in general: In a reporter assay the amount or activity of a reporter protein is the signal.

For assay [8], the target named is T4, Tyrosyl-tRNA synthetase, putative (Trypanosoma cruzi (strain CL Brener)) (UniProt Q4DSP6).
T4 sequence (whole entry): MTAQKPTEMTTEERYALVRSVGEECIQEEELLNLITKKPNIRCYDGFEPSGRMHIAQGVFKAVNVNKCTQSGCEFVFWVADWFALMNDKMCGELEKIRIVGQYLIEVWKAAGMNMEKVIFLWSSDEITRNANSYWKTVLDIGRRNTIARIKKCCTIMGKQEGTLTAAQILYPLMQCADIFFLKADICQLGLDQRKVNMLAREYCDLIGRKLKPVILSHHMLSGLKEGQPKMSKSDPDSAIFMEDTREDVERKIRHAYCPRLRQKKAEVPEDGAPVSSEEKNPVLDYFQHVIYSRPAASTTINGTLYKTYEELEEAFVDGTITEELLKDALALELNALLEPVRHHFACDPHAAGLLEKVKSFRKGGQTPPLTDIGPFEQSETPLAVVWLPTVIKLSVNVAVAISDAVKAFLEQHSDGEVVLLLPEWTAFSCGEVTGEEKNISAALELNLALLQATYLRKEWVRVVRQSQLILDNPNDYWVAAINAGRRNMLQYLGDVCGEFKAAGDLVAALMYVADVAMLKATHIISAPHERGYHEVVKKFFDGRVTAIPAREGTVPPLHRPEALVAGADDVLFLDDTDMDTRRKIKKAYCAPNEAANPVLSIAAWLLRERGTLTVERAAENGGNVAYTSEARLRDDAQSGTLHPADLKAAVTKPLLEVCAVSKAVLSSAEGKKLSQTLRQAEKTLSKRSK
Nature of the assay: Trypanosoma cruzi tyrosyl tRNA synthetase (TcYRS) _High Tyrosine SOP. Further: in the data most compounds retested in dose-response had high values. The format is functional. To be noted: 30 µM.

The target in assay [9] is T4, Tyrosyl-tRNA synthetase, putative (Trypanosoma cruzi (strain CL Brener)). Nature of the assay: Trypanosoma cruzi tyrosyl tRNA synthetase (TcYRS) SOP. To be noted: 30 µM. The assay is classed as functional.
The target in assay [10] is Chromo domain-containing protein 1 (Saccharomyces cerevisiae (strain ATCC 204508 / S288c) (Baker's yeast)) (UniProt P32657). The assay is described as follows: ScCHD-1 Enzyme Inhibition Assay. Further: in the data most compounds retested in dose-response had high values. The conditions noted are these: 30 µM. The format is functional.
Chromo domain-containing protein 1 (Saccharomyces cerevisiae (strain ATCC 204508 / S288c) (Baker's yeast)), sequence (P32657 whole entry, the tested form may be a part): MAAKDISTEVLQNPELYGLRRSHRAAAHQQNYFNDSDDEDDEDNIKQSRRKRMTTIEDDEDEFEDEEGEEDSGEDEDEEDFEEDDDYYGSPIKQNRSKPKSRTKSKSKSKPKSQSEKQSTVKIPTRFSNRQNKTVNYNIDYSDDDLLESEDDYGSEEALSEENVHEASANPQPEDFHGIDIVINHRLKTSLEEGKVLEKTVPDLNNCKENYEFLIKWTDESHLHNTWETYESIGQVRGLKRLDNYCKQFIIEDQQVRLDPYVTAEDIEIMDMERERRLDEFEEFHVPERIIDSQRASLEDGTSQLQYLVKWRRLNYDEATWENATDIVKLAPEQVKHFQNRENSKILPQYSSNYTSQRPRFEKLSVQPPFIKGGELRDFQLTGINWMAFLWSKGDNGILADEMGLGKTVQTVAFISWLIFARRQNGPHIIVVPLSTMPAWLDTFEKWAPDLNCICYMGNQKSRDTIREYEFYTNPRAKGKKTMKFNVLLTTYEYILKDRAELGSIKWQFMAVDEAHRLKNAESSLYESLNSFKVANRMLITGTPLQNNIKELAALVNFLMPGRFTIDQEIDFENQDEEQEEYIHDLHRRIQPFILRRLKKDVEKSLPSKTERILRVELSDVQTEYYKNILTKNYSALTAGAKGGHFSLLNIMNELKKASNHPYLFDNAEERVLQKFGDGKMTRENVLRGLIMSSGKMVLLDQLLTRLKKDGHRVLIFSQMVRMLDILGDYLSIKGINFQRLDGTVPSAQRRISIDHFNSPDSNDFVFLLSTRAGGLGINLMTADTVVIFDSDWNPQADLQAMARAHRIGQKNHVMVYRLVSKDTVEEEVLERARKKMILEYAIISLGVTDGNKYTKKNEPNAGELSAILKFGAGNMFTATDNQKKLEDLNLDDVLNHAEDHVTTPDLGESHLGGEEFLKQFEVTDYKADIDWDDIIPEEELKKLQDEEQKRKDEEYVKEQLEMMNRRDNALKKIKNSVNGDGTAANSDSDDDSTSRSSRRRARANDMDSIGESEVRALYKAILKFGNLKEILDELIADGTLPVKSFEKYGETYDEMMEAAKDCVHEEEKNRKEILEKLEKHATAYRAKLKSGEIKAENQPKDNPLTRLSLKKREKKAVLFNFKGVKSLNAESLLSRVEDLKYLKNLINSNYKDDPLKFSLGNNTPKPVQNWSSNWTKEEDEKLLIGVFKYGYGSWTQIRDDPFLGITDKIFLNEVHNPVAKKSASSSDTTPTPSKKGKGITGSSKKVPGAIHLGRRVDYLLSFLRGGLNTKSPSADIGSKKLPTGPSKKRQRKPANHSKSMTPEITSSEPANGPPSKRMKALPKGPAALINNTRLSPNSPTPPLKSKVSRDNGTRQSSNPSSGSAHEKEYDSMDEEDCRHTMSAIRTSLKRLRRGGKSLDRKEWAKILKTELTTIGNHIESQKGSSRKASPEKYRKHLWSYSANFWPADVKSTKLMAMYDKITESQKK

Sialic acid-binding Ig-like lectin 9 (Homo sapiens), sequence (Q9Y336 whole entry): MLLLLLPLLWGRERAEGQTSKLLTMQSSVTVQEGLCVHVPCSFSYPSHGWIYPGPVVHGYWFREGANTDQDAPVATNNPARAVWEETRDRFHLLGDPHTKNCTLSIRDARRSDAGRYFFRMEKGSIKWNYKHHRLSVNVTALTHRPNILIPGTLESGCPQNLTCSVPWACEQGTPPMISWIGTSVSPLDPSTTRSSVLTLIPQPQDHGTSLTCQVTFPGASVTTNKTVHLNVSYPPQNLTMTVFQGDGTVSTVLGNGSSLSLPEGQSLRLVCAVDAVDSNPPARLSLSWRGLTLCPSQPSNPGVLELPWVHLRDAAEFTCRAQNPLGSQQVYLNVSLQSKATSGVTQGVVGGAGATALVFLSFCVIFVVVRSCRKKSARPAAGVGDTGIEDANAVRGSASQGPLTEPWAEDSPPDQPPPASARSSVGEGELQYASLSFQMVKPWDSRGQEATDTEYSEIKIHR
Protein translocase subunit SecA (Escherichia coli (strain K12)), sequence (P10408 whole entry): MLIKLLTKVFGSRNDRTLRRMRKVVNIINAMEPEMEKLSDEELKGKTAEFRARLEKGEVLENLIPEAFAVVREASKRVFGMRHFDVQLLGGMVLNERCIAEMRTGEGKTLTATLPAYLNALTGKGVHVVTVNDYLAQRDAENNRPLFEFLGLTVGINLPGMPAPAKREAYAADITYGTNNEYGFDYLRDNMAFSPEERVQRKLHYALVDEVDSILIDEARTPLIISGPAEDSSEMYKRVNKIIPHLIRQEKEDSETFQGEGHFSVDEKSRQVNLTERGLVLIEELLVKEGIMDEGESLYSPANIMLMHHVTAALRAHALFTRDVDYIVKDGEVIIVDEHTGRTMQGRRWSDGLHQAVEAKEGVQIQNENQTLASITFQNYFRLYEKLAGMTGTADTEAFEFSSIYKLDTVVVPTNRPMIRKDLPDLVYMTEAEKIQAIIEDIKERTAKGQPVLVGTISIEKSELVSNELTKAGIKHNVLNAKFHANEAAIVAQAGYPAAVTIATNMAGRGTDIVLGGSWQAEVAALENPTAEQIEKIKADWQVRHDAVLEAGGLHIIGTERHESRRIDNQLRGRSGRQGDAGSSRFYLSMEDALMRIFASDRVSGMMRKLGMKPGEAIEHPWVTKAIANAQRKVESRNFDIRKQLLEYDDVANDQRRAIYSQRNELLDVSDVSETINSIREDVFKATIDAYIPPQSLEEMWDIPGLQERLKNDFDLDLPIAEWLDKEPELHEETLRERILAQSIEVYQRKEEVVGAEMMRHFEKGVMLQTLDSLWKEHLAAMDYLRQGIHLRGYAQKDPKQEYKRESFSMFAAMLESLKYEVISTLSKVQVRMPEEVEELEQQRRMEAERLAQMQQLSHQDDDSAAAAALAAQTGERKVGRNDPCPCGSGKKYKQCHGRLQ

Take `COc1cccc(OC)c1CN1CCC2(CC(Nc3ccncn3)C2)C1` (stereo not given): the Percent Effect in assay [1] was -0.631%; in assay [2], 1.33%; in assay [3] it was 2.05%; in assay [4], -4.93%; in [5] it was 1.77%; in [6], 3.61%. In addition, the Percent Effect is 11.6% in assay [7], 5.29% in assay [8], 5% in assay [9] and -14% in [10].

In the case of `O=C1CC2(CCN(CC3CC3)C2)CN1c1ccc2c(c1)OCO2` (stereo not given), the Percent Effect was -2.02% in [1]; 16.9% in assay [2]; -7.72% in assay [3]; 1.07% in assay [4]; 25.9% in assay [5]; 21.6% in assay [6]. The Percent Effect in assay [7] is -0.411%; in assay [8], 12.1%; in [9], -48.7%; in assay [10], -4.12%.

In the case of `COCCc1noc(CN2CCCCC2Cn2cc(C)cn2)n1` (stereo not given), the Percent Effect in assay [1] is -0.511%; in assay [2], -2.56%; in assay [3], -0.235%; in [4], 3.85%; in [5], -1.23%; in assay [6], 3.84%. For the same compound, the Percent Effect in assay [7] was 12.7%; in assay [8], -3.35%; in [9], 6.02%; in assay [10] it was -1.31%.

Take `O=C(NCC(=O)N1CCc2ccccc2C1)c1ccoc1`: the Percent Effect is -0.143% in assay [1]; 15.6% in assay [2]; -3.75% in assay [3]; -7.46% in [4]; 1.43% in [5]; 18.1% in assay [6]. The Percent Effect in [7] was 23.4%; in assay [8], 3.92%; in assay [9], 9.41%; in [10], -10.6%.

Take `Cn1cc(C(=O)N2CCCC(Cc3nccs3)C2)cn1` (stereo not given): the Percent Effect in [1] was -2.98%; in assay [2], 12%; in assay [3], -0.254%; in assay [4] it was -2.96%; in [5], 3.54%; in assay [6] it was 7.55%. The Percent Effect in [7] is 6.88%; in assay [8], 2.12%; in assay [9], 15%; in [10], -16.3%.

`COc1ccc(C2CC(=O)Nc3c2cnn3C)cc1` (stereo not given): the Percent Effect is -6.08% in [1]; 2.7% in [2]; -3.92% in assay [3]; -9.99% in assay [4]; -5.94% in [5]; 8.39% in [6]. Also, the Percent Effect in [7] was 39.8%; in assay [8], -0.532%; in assay [9], 4.88%; in assay [10], -3.56%.

In the case of `NC(=O)c1cc(C2CCCN(CCCOc3ccccc3)C2)n[nH]1` (stereo not given), the Percent Effect is 1.07% in [1]; -15.4% in [2]; 18.7% in assay [3]; -0.282% in assay [4]; 6.15% in assay [5]; 1.79% in assay [6]. Further, the Percent Effect in assay [7] was 0.734%; in [8] it was 1.44%; in assay [9], -1.21%; in assay [10], -4.36%.

As for `Cc1n[nH]c(C)c1C1COCCN1C(=O)c1cc(Cl)c[nH]1` (stereo not given), the Percent Effect in assay [1] was -1.38%; in assay [2], 2.56%; in [3], 3.4%; in [4] it was -3.47%; in assay [5], 9.02%; in assay [6], -1.96%. For the same compound, the Percent Effect was 15% in assay [7], -2.39% in assay [8], 1.21% in assay [9] and 2.03% in assay [10].

Consider `CNC(=O)C1CCC(NC(=O)N(C)Cc2c(C)noc2C)CC1` (stereo not given), for which the Percent Effect was -5.49% in [1]; 10.3% in assay [2]; -15.1% in [3]; 11% in assay [4]; -3.28% in assay [5]; 1.96% in assay [6]. Moreover, the Percent Effect amounted to 2.07% in assay [7], 6.22% in [8], 18.1% in assay [9] and 96.3% in assay [10].

For `Cc1[nH]ncc1C(=O)N1CCN(CC(O)C(C)(C)C)CC1` (stereo not given), the Percent Effect in assay [1] is -2.19%; in assay [2], 17.9%; in assay [3], -6.77%; in [4] it was 7.23%; in assay [5] it was -2.46%; in assay [6], 8.79%. In addition, the Percent Effect in assay [7] is -1.39%; in assay [8], 6.22%; in assay [9] it was 20.5%; in assay [10], -6.95%.

(Values after ChEMBL document CHEMBL3988442, “University of Dundee, Small-Polar-MMV Screening Library” (2021).)
